Experimental data reported in PubChem BioAssay AID1159580 (chemical genetic matrix, 2015).
About 2,000 (36%) of roughly 5,500 compounds were called active. About 18% were inconclusive and are not listed. Rule as the data show it: active = normalized growth mostly below about 0.91 (no sharp cut-off); inconclusive = no clear call, values can overlap the other calls; inactive = mostly above about 0.92. The list shows a part of the results.

Assay: chemical genetic growth profiling, strain panel (AID 1159580);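 also: tested at 20 µM; growth read once vehicle control cultures reached saturation at 30 °C; 1 = growth at the plate median or of vehicle wells; lower values mean less growth of the strain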
Conditions: S. cerevisiae deletion strains, growth OD
[1] = locus YAL040C, strain CLN3, stronger effect = lower value
[2] = locus YCL061C, strain MRC1 (second series), stronger effect = lower value
[3] = locus YER002W, strain NOP16, stronger effect = lower value
[4] = locus YGR078C, strain PAC10, stronger effect = lower value
[5] = locus YGR229C, strain SMI1, stronger effect = lower value
[6] = locus YJR075W, strain HOC1, stronger effect = lower value
[7] = locus YNL175C, strain NOP13, stronger effect = lower value
[8] = locus YNL197C, strain WHI3, stronger effect = lower value
[9] = locus YNL224C, strain SQS1, stronger effect = lower value
[10] = locus YNL322C, strain KRE1, stronger effect = lower value
[11] = locus YOR083W, strain WHI5 (second series), stronger effect = lower value

Measured: normalized growth

NCCNC(=O)Cc1ccc(NC(=O)Cc2ccc(Nc3ncnc4c3ncn4[C@@H]3O[C@H](CO)[C@H](O)C3O)cc2)cc1 (some centres undefined)
inactive: [1] 1.01 | [2] 0.999 | [3] 0.999 | [4] 1.01 | [5] 1.03 | [6] 1 | locus YMR263W, strain SAP30, stronger effect = lower value 1.01 | [7] 1.01 | [8] 1.02 | [9] 0.994 | [10] 1 | [11] 1.02

COC(=O)N1CCN(C(=O)Cc2ccc(Cl)c(Cl)c2)C(CN2CCCC2)C1 (centres undefined)
inactive: [1] 0.997 | [2] 1.01 | locus YDR150W, strain NUM1, stronger effect = lower value 1 | locus YDR363W, strain ESC2, stronger effect = lower value 1 | [3] 0.995 | [4] 1 | [5] 0.982 | [6] 1.01 | locus YMR307W, strain GAS1, stronger effect = lower value 1 | locus YNL128W, strain TEP1, stronger effect = lower value 1.01 | locus YNL153C, strain GIM3, stronger effect = lower value 1 | [7] 1.01 | [8] 1.04 | [9] 1 | [10] 1.01 | [11] 1.05 | locus YPL241C, strain CIN2, stronger effect = lower value 1

Cc1nc(-c2ccc(C(F)(F)F)cn2)[nH]c(=O)c1Cl
inactive: locus YAR019C, strain CDC15, stronger effect = lower value 0.899 | locus YBL105C, strain PKC1, stronger effect = lower value 0.932 | locus YBR135W, strain CKS1, stronger effect = lower value 0.916 | locus YBR136W, strain MEC1, stronger effect = lower value 0.922 | locus YBR160W, strain CDC28, stronger effect = lower value 0.922 | locus YDL017W, strain CDC7, stronger effect = lower value 0.938 | locus YDL028C, strain MPS1, stronger effect = lower value 0.909 | locus YDL101C, strain DUN1, stronger effect = lower value 0.939 | locus YDL108W, strain KIN28, stronger effect = lower value 0.921 | locus YDL132W, strain cdc53, stronger effect = lower value 0.905 | locus YDL214C, strain PRR2, stronger effect = lower value 0.86 | locus YDR052C, strain DBF4, stronger effect = lower value 0.943 | locus YDR054C, strain cdc34, stronger effect = lower value 0.887 | locus YDR226W, strain ADK1, stronger effect = lower value 0.924 | locus YDR477W, strain SNF1, stronger effect = lower value 0.833 | locus YER123W, strain YCK3, stronger effect = lower value 0.692 | locus YER133W, strain GLC7, stronger effect = lower value 0.831 | locus YFL009W, strain cdc4, stronger effect = lower value 0.896 | locus YFL029C, strain CAK1, stronger effect = lower value 0.901 | locus YFR003C, strain YPI1, stronger effect = lower value 0.929 | locus YFR019W, strain FAB1, stronger effect = lower value 0.908 | locus YFR028C, strain CDC14, stronger effect = lower value 0.918 | locus YGR040W, strain KSS1, stronger effect = lower value 0.834 | locus YGR052W, strain FMP48, stronger effect = lower value 0.815 | locus YGR092W, strain DBF2, stronger effect = lower value 0.689 | locus YHR079C, strain IRE1, stronger effect = lower value 0.639 | locus YHR082C, strain KSP1, stronger effect = lower value 0.945 | locus YHR205W, strain SCH9, stronger effect = lower value 0.978 | locus YIL147C, strain SLN1, stronger effect = lower value 0.919 | locus YJL095W, strain BCK1, stronger effect = lower value 0.675 | locus YJL128C, strain PBS2, stronger effect = lower value 0.928 | locus YJL157C, strain FAR1, stronger effect = lower value 0.813 | locus YJR016C, strain ILV3, stronger effect = lower value 0.924 | locus YJR066W, strain TOR1 (second series), stronger effect = lower value 0.769 | locus YJR066W, strain TOR1, stronger effect = lower value 0.848 | locus YKL048C, strain ELM1, stronger effect = lower value 0.927 | locus YKL067W, strain YNK1, stronger effect = lower value 0.857 | locus YKL101W, strain HSL1, stronger effect = lower value 0.88 | locus YKL193C, strain SDS22, stronger effect = lower value 0.903 | locus YKL203C, strain TOR2, stronger effect = lower value 0.886 | locus YLR133W, strain CKI1, stronger effect = lower value 0.857 | locus YLR403W, strain SFP1, stronger effect = lower value 0.809 | locus YML070W, strain DAK1, stronger effect = lower value 0.825 | locus YMR001C, strain CDC5, stronger effect = lower value 0.914 | locus YMR205C, strain PFK2 (second series), stronger effect = lower value 0.859 | locus YMR277W, strain FCP1, stronger effect = lower value 0.893 | locus YNL006W, strain LST8, stronger effect = lower value 0.957 | locus YNL020C, strain ARK1, stronger effect = lower value 0.853 | locus YNL161W, strain CBK1, stronger effect = lower value 0.912 | locus YNL183C, strain NPR1, stronger effect = lower value 0.696 | locus YNL207W, strain RIO2, stronger effect = lower value 0.919 | locus YNL222W, strain SSU72, stronger effect = lower value 0.905 | locus YNL307C, strain MCK1 (second series), stronger effect = lower value 0.826 | locus YOL078W, strain AVO1, stronger effect = lower value 0.896 | locus YOL136C, strain PFK27, stronger effect = lower value 0.868 | locus YOR061W, strain CKA2, stronger effect = lower value 0.858 | locus YOR119C, strain RIO1, stronger effect = lower value 0.821 | locus YOR231W, strain MKK1, stronger effect = lower value 0.685 | locus YOR329C, strain SCD5, stronger effect = lower value 0.93 | locus YPL031C, strain PHO85, stronger effect = lower value 0.787 | locus YPL153C, strain RAD53, stronger effect = lower value 0.755 | locus YPL204W, strain HRR25, stronger effect = lower value 0.777 | locus YPL209C, strain IPL1, stronger effect = lower value 0.926 | locus YPR025C, strain CCL1, stronger effect = lower value 0.923 | locus YPR106W, strain ISR1, stronger effect = lower value 0.95 | locus YPR111W, strain DBF20, stronger effect = lower value 0.937 | strain NNK1, stronger effect = lower value 0.932 | strain TSCII, stronger effect = lower value 0.888
active: locus YLR113W, strain HOG1, stronger effect = lower value 0.651 | locus YPL256C, strain CLN2, stronger effect = lower value 0.72
